Data reported in the supplement of paper PMC10849652.
Of roughly 7,900 targets only a part is listed; those with a hit were picked by preference. About 0.6% of all pairs of compound and target were hits.

Tests used:
Assay in all cases: log2 fold change, soluble protein after heating vs DMSO (PISA); higher = thermal stabilisation; K562 cells, 10 uM, 30 min; active = over 0.2 and 3.5 SD of the protein, either way, in both replicates (recomputed)
erlotinib = compound: C#Cc1cccc(Nc2ncnc3cc(OCCOC)c(OCCOC)cc23)c1 [erlotinib]
Procedure, shortened: (§1)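 K562 cells at 2×10^6 cells/mL were given 10 μM compound for 30 min. Aliquots then went through 3 min of heating across 48°C-58°C, were pooled, and were extracted in PBS with 0.5% NP-40 at 4°C, and the supernatant after 21,000xg for 90 min was quantified by TMTpro 16plex LC-MS/MS with channel sums equalised. Thermal stability relative to control samples, from duplicates, is given as log2 fold change.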

[1] = compound: C/C(=N\NC(=O)C1=CC(=CC=C1)S(=O)(=O)N2CCOCC2)/C3=C(C=CC(=C3)Cl)O
Procedure, shortened: as §1

[2] = compound: C1=CC(=C(C=C1Cl)C2=NC3=NC=CN=C3C(=N2)NC4=CC=NC=C4)F
Procedure, shortened: as §1

[3] = compound: C1=CC(=CC=C1C2=NC3=C(N2)C=C(C=C3)C(=O)N)OC4=CC=C(C=C4)Cl
Procedure, shortened: as §1

[4] = compound: C1=CC2=C(C=CC(=C2)/C=C\3/C(=O)NC(=NCC4=CC=CS4)S3)N=C1
Procedure, shortened: as §1

[5] = compound: C1=CC2=NC=CN=C2C=C1/C=C/3\C(=O)NC(=O)S3
Procedure, shortened: as §1

[6] = compound: C1=CC=C(C=C1)C2=NC(=C(N2)C3=CC=NC=C3)C4=CC(=C(C=C4)Cl)O
Procedure, shortened: as §1

[7] = compound: C1=CC=C2C(=C1)C3=NNC4=CC=CC(=C43)C2=O
Procedure, shortened: as §1

[8] = compound: C1CCN(C1)C(=O)NC2=CC=CC(=C2)NC3=NC=C(C(=N3)NCCC4=CN=CN4)Br
Procedure, shortened: as §1

[9] = compound: C1CN(CCC1(CC2=CC=C(C=C2)Cl)N)C3=NC=NC4=C3C=CN4
Procedure, shortened: as §1

Measured: log2 fold change

NUP107 (UniProt P57740)
Sequence of UniProt P57740 (P57740 whole entry, looked up): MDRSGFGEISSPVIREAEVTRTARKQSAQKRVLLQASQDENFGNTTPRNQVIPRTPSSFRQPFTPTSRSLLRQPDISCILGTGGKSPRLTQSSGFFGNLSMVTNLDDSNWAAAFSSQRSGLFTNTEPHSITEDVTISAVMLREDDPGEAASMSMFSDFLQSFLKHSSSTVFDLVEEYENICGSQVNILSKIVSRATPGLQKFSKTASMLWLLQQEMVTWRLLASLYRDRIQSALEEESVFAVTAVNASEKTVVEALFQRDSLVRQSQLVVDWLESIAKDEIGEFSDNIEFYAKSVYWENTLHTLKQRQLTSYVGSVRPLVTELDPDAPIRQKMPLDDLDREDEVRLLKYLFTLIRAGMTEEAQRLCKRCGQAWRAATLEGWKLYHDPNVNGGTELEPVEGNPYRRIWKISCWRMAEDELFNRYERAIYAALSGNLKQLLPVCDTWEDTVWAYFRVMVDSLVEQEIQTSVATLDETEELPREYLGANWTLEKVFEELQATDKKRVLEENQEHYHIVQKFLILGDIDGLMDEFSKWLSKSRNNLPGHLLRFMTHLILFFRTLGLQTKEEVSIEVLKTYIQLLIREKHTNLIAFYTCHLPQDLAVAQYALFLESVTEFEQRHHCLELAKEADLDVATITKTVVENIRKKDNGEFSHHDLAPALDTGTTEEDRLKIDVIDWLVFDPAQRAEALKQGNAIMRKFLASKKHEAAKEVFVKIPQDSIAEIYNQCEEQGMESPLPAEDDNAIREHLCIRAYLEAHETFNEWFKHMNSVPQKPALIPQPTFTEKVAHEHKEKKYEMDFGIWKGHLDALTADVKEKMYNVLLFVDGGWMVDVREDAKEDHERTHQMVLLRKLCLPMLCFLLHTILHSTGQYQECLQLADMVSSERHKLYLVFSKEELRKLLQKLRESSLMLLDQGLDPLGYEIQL
inactive: erlotinib -0.05 | [1] 0.004 | [2] -0.128 | [3] 0.063 | [4] 0.04 | [5] 0.065 | [6] -0.037 | [7] -0.192 | [8] -0.145 | [9] -0.005

MOV10 (UniProt Q9HCE1)
Sequence of UniProt Q9HCE1 (Q9HCE1 whole entry, looked up): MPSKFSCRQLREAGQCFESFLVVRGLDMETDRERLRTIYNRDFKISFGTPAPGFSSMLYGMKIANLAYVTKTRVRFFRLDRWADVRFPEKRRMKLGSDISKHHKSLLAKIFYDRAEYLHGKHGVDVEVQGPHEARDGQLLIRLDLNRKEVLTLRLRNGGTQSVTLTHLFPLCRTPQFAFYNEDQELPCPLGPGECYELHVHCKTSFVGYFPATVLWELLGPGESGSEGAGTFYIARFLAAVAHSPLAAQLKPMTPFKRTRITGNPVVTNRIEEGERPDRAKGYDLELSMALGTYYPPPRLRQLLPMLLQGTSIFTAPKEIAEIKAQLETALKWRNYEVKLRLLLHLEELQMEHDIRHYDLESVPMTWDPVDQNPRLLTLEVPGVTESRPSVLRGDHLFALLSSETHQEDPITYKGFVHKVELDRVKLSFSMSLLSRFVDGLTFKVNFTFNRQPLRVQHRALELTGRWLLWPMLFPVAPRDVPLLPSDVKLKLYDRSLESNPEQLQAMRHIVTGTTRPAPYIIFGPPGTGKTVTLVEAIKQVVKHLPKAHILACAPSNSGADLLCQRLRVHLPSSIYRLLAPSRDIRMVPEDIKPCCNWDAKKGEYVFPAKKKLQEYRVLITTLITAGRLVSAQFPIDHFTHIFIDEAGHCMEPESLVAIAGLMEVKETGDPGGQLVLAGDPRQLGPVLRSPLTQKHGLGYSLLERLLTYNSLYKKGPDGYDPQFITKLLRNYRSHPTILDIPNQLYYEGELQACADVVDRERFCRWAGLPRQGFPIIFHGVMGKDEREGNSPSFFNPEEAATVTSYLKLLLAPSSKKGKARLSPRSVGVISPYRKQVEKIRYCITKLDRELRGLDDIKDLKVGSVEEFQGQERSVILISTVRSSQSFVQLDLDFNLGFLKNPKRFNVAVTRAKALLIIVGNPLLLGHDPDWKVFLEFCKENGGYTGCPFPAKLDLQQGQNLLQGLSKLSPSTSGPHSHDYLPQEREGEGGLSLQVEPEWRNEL
inactive: erlotinib -0.103 | [1] -0.062 | [2] -0.242 | [3] 0.026 | [4] -0.002 | [5] 0.049 | [6] -0.049 | [7] -0.054 | [8] 0.04 | [9] -0.158

NOP53 (UniProt Q9NZM5)
inactive: erlotinib -0.201 | [1] -0.272 | [2] -0.231 | [3] 0.005 | [4] -0.298 | [5] 0.036 | [6] -0.147 | [7] -0.121 | [8] 0.058 | [9] -0.387

NUDT16 (UniProt Q96DE0)
Sequence of UniProt Q96DE0 (Q96DE0 whole entry, looked up): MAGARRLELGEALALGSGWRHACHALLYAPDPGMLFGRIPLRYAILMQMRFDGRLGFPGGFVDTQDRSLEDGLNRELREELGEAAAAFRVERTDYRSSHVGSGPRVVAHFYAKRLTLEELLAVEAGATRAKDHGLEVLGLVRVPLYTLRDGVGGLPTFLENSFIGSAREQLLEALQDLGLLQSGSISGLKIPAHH
inactive: erlotinib 0.081 | [1] 0 | [2] 0.111 | [3] 0.01 | [4] -0.034 | [5] -0.004 | [6] 0.014 | [7] 0.026 | [8] -0.085 | [9] 0.081

NMD3 (UniProt Q96D46)
Sequence of UniProt Q96D46 (Q96D46 whole entry, looked up): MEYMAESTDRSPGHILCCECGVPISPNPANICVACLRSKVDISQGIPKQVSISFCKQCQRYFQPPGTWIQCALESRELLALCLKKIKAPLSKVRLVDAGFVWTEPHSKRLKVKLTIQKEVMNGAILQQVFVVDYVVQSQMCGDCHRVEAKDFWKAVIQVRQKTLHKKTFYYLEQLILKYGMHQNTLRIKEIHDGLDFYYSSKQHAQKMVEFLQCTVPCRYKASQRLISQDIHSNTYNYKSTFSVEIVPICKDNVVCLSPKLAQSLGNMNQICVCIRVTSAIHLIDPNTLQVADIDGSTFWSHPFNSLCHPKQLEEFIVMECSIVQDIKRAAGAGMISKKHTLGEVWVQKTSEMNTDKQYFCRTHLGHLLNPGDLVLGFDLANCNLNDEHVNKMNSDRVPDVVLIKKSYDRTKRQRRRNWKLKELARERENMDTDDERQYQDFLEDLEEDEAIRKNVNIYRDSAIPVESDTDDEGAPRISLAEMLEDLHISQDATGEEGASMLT
active: [9] -0.281
inactive: erlotinib 0.025 | [1] 0.011 | [2] 0.052 | [3] 0.023 | [4] 0.009 | [5] -0.02 | [6] 0.05 | [7] 0.013 | [8] 0.064

NOP56 (UniProt O00567)
inactive: erlotinib -0.093 | [1] -0.012 | [3] 0.087 | [4] -0.232 | [5] 0.045 | [6] -0.164 | [7] -0.109 | [8] -0.111 | [9] -0.15
active: [2] -0.676

NUP160 (UniProt Q12769)
inactive: erlotinib 0.001 | [1] 0.022 | [2] 0.01 | [3] -0.024 | [4] -0.006 | [5] 0.045 | [6] -0.017 | [7] -0.091 | [8] -0.085 | [9] -0.025

OGFOD1 (UniProt Q8N543)
inactive: erlotinib 0.043 | [1] -0.18 | [2] 0.02 | [3] 0.007 | [4] 0.015 | [5] 0.11 | [6] -0.01 | [7] 0.014 | [8] 0.007 | [9] 0.03

NMRAL1 (UniProt Q9HBL8)
Sequence of UniProt Q9HBL8 (Q9HBL8 whole entry, looked up): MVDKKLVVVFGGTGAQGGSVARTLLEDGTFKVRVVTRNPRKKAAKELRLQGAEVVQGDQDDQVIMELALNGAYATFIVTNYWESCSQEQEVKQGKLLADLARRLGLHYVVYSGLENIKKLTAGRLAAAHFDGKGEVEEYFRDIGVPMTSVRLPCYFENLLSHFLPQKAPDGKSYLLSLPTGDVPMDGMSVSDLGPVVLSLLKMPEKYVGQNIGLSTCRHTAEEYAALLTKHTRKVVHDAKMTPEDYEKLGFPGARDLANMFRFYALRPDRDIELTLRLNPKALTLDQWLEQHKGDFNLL
active: [2] 0.841
inactive: erlotinib 0.239 | [1] -0.118 | [3] -0.054 | [4] 0.098 | [5] 0.141 | [6] 0.029 | [7] 0.273 | [8] -0.055 | [9] 0.037

NAT14 (UniProt Q8WUY8)
Sequence of UniProt Q8WUY8 (Q8WUY8 whole entry, looked up): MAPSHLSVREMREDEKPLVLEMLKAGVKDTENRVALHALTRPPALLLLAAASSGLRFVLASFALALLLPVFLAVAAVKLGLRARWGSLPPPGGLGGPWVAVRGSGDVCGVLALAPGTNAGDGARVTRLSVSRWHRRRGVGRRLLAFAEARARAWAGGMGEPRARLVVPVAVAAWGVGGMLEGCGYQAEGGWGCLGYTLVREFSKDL
inactive: erlotinib -0.016 | [1] 0.079 | [2] -0.002 | [3] 0.014 | [4] 0.057 | [5] 0.046 | [6] 0.135 | [7] 0.033 | [8] 0.002 | [9] -0.084

OSBP (UniProt P22059)
Sequence of UniProt P22059 (P22059 whole entry, looked up): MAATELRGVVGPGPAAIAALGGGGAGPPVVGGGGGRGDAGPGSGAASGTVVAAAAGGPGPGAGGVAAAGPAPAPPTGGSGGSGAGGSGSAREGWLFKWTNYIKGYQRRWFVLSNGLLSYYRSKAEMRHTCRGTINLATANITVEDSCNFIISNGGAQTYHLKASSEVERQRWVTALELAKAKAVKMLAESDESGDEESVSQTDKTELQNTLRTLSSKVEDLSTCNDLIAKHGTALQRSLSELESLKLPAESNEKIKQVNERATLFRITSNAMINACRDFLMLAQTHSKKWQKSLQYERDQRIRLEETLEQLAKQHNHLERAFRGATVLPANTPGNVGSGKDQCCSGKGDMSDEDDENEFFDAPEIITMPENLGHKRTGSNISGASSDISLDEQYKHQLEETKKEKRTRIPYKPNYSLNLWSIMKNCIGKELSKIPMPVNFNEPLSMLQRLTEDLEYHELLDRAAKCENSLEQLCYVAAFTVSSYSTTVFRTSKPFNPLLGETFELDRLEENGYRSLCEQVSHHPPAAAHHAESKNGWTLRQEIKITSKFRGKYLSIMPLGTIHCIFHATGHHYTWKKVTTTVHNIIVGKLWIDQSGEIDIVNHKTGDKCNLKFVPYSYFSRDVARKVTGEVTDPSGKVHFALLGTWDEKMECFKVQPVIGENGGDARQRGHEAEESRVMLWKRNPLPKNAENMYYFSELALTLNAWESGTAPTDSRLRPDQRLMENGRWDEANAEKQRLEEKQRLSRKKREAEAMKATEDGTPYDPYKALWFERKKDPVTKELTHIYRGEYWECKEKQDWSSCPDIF
inactive: erlotinib -0.059 | [1] 0.111 | [2] 0.063 | [3] 0.109 | [4] -0.009 | [5] 0.019 | [6] -0.027 | [7] -0.042 | [8] -0.001 | [9] 0.013

NDUFA7 (UniProt O95182)
Sequence of UniProt O95182 (O95182 whole entry, looked up): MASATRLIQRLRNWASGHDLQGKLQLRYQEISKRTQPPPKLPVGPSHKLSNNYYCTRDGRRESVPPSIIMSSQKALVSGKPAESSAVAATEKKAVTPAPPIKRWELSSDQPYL
inactive: erlotinib -0.001 | [1] -0.033 | [2] 0.085 | [3] 0.078 | [4] -0.003 | [5] 0.021 | [6] 0 | [7] 0.036 | [8] 0.005 | [9] 0.01

MRPL50 (UniProt Q8N5N7)
inactive: erlotinib -0.107 | [1] -0.033 | [2] 0.048 | [3] 0.004 | [4] -0.008 | [5] 0.066 | [6] 0.312 | [7] 0.072 | [8] -0.084 | [9] -0.073

ORC3 isoform 2 (UniProt Q9UBD5)
Sequence of UniProt Q9UBD5 (Q9UBD5 whole entry, looked up): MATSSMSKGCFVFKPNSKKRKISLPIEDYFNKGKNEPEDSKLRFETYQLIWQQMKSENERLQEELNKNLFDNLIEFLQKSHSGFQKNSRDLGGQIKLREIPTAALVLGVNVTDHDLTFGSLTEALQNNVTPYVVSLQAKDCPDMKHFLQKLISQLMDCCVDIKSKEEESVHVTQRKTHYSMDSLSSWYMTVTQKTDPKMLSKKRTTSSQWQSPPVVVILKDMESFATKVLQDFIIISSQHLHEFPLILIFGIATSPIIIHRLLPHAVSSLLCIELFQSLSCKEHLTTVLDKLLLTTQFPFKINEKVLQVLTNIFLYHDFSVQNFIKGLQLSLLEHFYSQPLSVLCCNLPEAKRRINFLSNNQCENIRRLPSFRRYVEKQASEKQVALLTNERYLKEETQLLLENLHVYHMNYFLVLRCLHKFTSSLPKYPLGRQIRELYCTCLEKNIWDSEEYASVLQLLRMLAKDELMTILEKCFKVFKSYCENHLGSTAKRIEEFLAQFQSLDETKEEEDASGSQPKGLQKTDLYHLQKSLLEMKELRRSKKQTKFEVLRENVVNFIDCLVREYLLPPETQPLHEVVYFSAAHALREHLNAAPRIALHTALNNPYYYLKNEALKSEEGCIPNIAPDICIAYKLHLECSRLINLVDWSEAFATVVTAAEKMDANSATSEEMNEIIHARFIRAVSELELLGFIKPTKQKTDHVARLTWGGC
inactive: erlotinib 0.134 | [1] -0.068 | [2] -0.024 | [3] -0.021 | [4] 0.214 | [5] 0.042 | [6] 0.013 | [7] 0.072 | [8] -0.013 | [9] 0.07

NA, A0A0B4J2A0
inactive: erlotinib -0.037 | [1] 0.07 | [2] 0.065 | [3] -0.009 | [4] 0.037 | [5] 0.038 | [6] 0.108 | [7] 0.026 | [8] -0.055 | [9] -0.007
